Compound activity deposited in PubChem BioAssay by National Center for Advancing Translational Sciences (NCATS).
NIH3T3 tox: NIH 3T3 cell cytotoxicity. Potency, µM (top dose mostly 96.7 µM), for inactives: at the top dose activity change, negative = cytotoxicity, hits mostly inhibitors. 94,000 tested, 4.3% active. NIH 3T3 viability, CellTiter-Glo ATP luminescence, 48-72 h; active = well fitted curve in the direction sought with a large enough effect; inconclusive = small, poorly fitted or top-dose-only effect, or another doubt; inactive = no such curve, though single readings can be large; an effect the other way counts as inactive or inconclusive; note: % is set by controls: 0 for no effect and ±100 for the full control effect; nearly all actives have a fitted effect of over 55% in size
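Cells were seeded at 400 per well, treated with pin-transferred compound, and kept 48 or 72 hr at 37 °C before CellTiter-Glo addition and luminescence imaging of cellular ATP.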
Luciferase inh: Photinus pyralis luciferase inhibition. purified P. pyralis luciferase, luminescence, biochemical. Potency, µM (series often up to 115 µM), most hits filed as inhibitors. 76,000 tested, 2.5% active. AID 1347043; active = well fitted curve in the direction sought with a large enough effect; inconclusive = small, poorly fitted or top-dose-only effect, or another doubt; inactive = no such curve, though single readings can be large; an effect the other way counts as inactive or inconclusive; note: % is set by controls: 0 for no effect and ±100 for the full control effect; nearly all actives have a fitted effect of over 65% in size
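Inhibitors were tested against purified firefly luciferase in a biochemical, low-substrate format (both substrates at 10uM) and luminescence measured with a CCD imager.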
NPR1 antag: antagonists of human natriuretic peptide receptor Npr1; HEK293 hNpr1 GloSensor cGMP, ANP-stimulated luminescence; 76,000 tested, 1.6% active; P16066; Potency, µM (doses to about 46.3 µM), for the others: top-dose activity change, negative = inhibition, hits mostly inhibitors; note: % is set by controls: 0 for no effect and ±100 for the full control effect; nearly all actives have a fitted effect of over 60% in size
Target sequence (P16066 whole entry, looked up): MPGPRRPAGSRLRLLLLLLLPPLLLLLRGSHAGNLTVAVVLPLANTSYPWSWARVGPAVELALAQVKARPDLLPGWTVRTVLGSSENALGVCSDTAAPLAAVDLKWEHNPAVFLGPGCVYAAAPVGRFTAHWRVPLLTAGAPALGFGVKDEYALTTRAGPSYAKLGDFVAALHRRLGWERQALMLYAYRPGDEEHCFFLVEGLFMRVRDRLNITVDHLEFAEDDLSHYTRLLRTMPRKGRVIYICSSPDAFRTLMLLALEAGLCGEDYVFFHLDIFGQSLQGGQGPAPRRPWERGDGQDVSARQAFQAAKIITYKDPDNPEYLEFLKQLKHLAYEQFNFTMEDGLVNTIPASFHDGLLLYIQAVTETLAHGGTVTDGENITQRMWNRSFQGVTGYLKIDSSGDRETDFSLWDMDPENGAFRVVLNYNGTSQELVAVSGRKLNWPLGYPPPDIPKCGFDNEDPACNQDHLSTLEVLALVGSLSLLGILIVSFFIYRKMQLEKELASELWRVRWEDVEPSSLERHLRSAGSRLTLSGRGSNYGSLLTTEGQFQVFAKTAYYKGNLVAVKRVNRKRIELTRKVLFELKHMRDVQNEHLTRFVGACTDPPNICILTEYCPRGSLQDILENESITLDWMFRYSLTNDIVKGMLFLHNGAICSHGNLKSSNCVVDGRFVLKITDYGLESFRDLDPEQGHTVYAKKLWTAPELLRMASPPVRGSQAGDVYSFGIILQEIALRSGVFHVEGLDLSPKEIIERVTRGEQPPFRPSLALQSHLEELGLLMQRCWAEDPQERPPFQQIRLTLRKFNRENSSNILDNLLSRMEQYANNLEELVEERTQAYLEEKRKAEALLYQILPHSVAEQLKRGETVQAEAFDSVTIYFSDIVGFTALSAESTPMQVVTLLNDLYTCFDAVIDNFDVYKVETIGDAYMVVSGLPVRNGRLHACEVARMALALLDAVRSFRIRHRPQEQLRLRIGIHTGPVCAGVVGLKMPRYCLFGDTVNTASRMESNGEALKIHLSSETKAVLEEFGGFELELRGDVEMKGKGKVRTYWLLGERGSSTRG
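Compound pre-incubated 30 min at room temperature on GloSensor-loaded HEK293 cells stably carrying hNpr1 and the pGS-40F cGMP biosensor. Stimulation uses hNppA at 0.1 nM final; luminescence is taken at baseline and 20 min post-agonist.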
HEK293 tox: kills HEK 293 cells | HEK 293 viability, ATP luminescence (CellTiter-Glo), 48-72 h | Potency, µM (titrated, usually from 115 µM), inactives show top-dose activity change, negative = cytotoxicity, usual class: inhibitors | 94,000 tested, 6.6% active; active = well fitted curve in the direction sought with a large enough effect; inconclusive = small, poorly fitted or top-dose-only effect, or another doubt; inactive = no such curve, though single readings can be large; an effect the other way counts as inactive or inconclusive; note: % is set by controls: 0 for no effect and ±100 for the full control effect; nearly all actives have a fitted effect of over 60% in size
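HEK 293 cells seeded at 250 cells/well were exposed to compound for 48 or 72 hr at 37 degree Celsius. Viability taken as ATP content by CellTiter-Glo luminescence.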
NPR1 antag cnf: hNpr1 antagonism, confirmation assay; 1,400 tested, 76% active; Potency, µM (doses to about 57.6 µM), without a hit: top-dose activity change, negative = inhibition, hits mostly inhibitors; shares compounds with NPR1 antag; HEK293 hNpr1 cGMP GloSensor luminescence, ANP-stimulated; note: nearly all actives have a fitted effect of over 70% in size
Npr2 selectivity: selectivity test of Npr1 antagonists against human Npr2; Potency, µM (doses to about 57.6 µM), for inactives: at the highest dose activity change, negative = inhibition, usual class: inhibitors; HEK293 hNpr2 GloSensor cGMP luminescence, CNP-stimulated; shares compounds with NPR1 antag; 1,400 tested, 67% active; note: nearly all actives have a fitted effect of over 70% in size
FLuc inh counter: inhibits firefly luciferase, false Npr1 antagonist flag. shares compounds with NPR1 antag. purified FLuc enzyme, luminescence, Km substrate. Potency, µM (titrated, usually from 57.6 µM), for inactives: at the highest dose activity change, negative = inhibition, actives largely listed as inhibitors. 1,400 tested, 0.7% active. AID 1347047; active = well fitted curve in the direction sought with a large enough effect; inconclusive = small, poorly fitted or top-dose-only effect, or another doubt; inactive = no such curve, though single readings can be large; an effect the other way counts as inactive or inconclusive; note: series mostly up to about 58 µM; 0% is about no effect
GloSensor ctrl: reduces cGMP signal in GloSensor control cells; shares compounds with NPR1 antag; HEK293 GloSensor cGMP, SNP-stimulated, luminescence; Potency, µM (series often up to 57.6 µM), for inactives: at the top dose activity change, negative = inhibition, hits mostly inhibitors; 1,400 tested, 69% active; AID 1347051; note: % is set by controls: 0 for no effect and ±100 for the full control effect; nearly all actives have a fitted effect of over 70% in size
Starred values were filed as active, the others as inactive; i = inactive; ? = inconclusive; nt = no result given; [ ] = dose if it differs, or a comment. An excerpt weighted towards active compounds, which were near 11% of everything screened. Unless noted, calls come from the whole dose curve. Potency is the fitted concentration of half-maximal effect.

SMILES	NIH3T3 tox	Luciferase inh	NPR1 antag	HEK293 tox	NPR1 antag cnf	Npr2 selectivity	FLuc inh counter	GloSensor ctrl
Cc1noc2c(-c3cn[nH]c3)cc(-c3cccc(C(F)(F)F)c3)nc12	25µM*	i	?	35µM*	?	-29%[86.2 µM]	-8%[86.2 µM]	-16%[86.2 µM]
COc1ccc(CN2C(=O)COC[C@H]2C(=O)NCc2cc(F)ccc2F)c(OC)c1	-26%	nt	nt	-23%	nt	nt	nt	nt
COc1cccc(NC(=O)c2ccc(-c3nnc4ccc(NC(=O)C5CCC5)cn34)cc2)c1	1%	i	?	-5%	24µM*	?	2%	22µM*
COc1ncccc1-c1cnc2[nH]cc(CC(=O)Nc3cccc(Cl)c3)c2c1	?	i	?	32µM*	40µM*	?	1%[86.2 µM]	44µM*
CCCC(O)CN1CCC(=O)N(CC)Cc2cc(F)ccc21 (stereo unspecified)	-18%	nt	nt	?	nt	nt	nt	nt
O=C(NCc1cccnc1)c1cc(-c2ccccc2F)cc2c1OCCN2Cc1cccnc1	?	i	-22%	?	nt	nt	nt	nt
CN1CCC(OC2CCN(S(=O)(=O)c3ccc(F)cc3)CC2)CC1	-13%	i	4%	-18%	nt	nt	nt	nt
O=C(c1cc(-c2ccccc2F)cc2c1OCCN2Cc1cccnc1)N1CCC1	?	i	?	?	?	?	1%[86.2 µM]	-11%[86.2 µM]
CN(CCc1ccccc1)C(=O)CCC1CCN(c2cc(NC3CC3)ncn2)CC1	?	i	11µM*	35µM*	22µM*	22µM*	-14%	14µM*
CC(C)(C)NC(=O)C[C@@H]1CCNC[C@@H]1Cc1cc(COc2ccccc2)on1	-17%[174 µM]	i	5%[70.6 µM]	?	nt	nt	nt	nt
COCCn1ccc2c(C3=CCOCC3)nc(-c3cccc(NC(C)=O)c3)cc21	?	i	-5%[70.6 µM]	?	nt	nt	nt	nt
CCOc1ccccc1C1NC(=O)N(CC(=O)Nc2cccc(C(C)C)c2)C2=C1C(=O)OC2 (stereo unspecified)	?	i	?	?	?	?	-1%	?
CC1=NS(=O)(=O)N(C)C=C1C(=O)OCc1nc(-c2ccc(F)cc2)no1	-30%	i	11µM*	?	22µM*	22µM*	-5%	22µM*
COc1ccc(-c2noc(CC3CCN(C(=O)C4(c5ccc(OC)cc5)CC4)CC3)n2)cc1	?	i	1.4µM*	?	2.7µM*	3.4µM*	4%	3.1µM*
Cc1ccc(C(=O)N[C@H]2CO[C@H]3[C@@H]2OC[C@@H]3Nc2nccc(-c3ccc(-c4ccccc4)cc3)n2)cc1	-27%	i	?	13µM*	?	-24%	-14%	-27%
Cc1cccc(CCNC(=O)c2coc(COc3cccc(F)c3F)n2)n1	-27%	i	-16%	-21%	nt	nt	nt	nt
COc1ccc(-c2c(C(=O)NCC(F)(F)F)nc3sccn23)cc1	-16%[138 µM]	nt	nt	-28%[172 µM]	nt	nt	nt	nt
COc1ccc(C2CC(C(=O)NCc3ccccc3)CN(C(=O)C3CC3)C2)cc1OC (stereo unspecified)	?	i	-12%	?	nt	nt	nt	nt
COCCNC(=O)c1ccc(OC2CCN(C(C)CCSC)CC2)c(Cl)c1 (stereo unspecified)	?	i	-1%	-26%	nt	nt	nt	nt
COc1ccc(C(=O)N2CCC3(CC2)N=C(c2ccc(Cl)cc2)NO3)cc1	-16%	i	10µM*	?	17µM*	19µM*	-13%	9.7µM*
COc1ccc(CN2CC3(CCN(C(=O)Nc4cccc(C(F)(F)F)c4)CC3)C2=O)cc1	?	i	16µM*	?	?	?	0%	?
Cc1cc(=O)n(CC(=O)Nc2ccc(C)c(F)c2)c(N2CCc3ccccc3C2)n1	?	i	16µM*	8.9µM*	-17%	-26%	1%	-20%
Cc1ccc(C(=O)N2CCC(n3cc(-c4nc(C5CC5)no4)nn3)C2)s1 (stereo unspecified)	-25%	i	16µM*	?	24µM*	24µM*	-2%	14µM*
CCn1ccnc1C1CCN(c2nc3ccccc3o2)CC1	-6%	?	0%	-17%	nt	nt	nt	nt
COc1ccc2oc(CNC(=O)c3cc(CC(C)C)nn3C)nc2c1	-31%	i	13µM*	?	17µM*	17µM*	4%	15µM*
SMILES	NIH3T3 tox	Luciferase inh	NPR1 antag	HEK293 tox	NPR1 antag cnf	Npr2 selectivity	FLuc inh counter	GloSensor ctrl
COc1ccc(CN2C(=O)[C@@H]3C[C@@H](CN3C3CCCC3)Oc3ccccc32)cc1	?	i	?	?	-23%[86.2 µM]	?	-5%[86.2 µM]	-5%[86.2 µM]
O=C1NCCCCCCN(C(=O)c2cccs2)[C@H]2C[C@H](C(=O)N3CCc4ccccc4C3)C[C@@H]12	-17%	i	1%	?	nt	nt	nt	nt
C[S+](=O)([O-])N1CC2(Cc3ccccc31)CN(C(=O)Nc1ccccc1)C2	-11%	nt	nt	?	nt	nt	nt	nt
O=C(Nc1ccncc1)C1=NO[C@@H]2CN(CCc3ccccc3)C[C@H]12	?	i	?	?	40µM*	?	5%[86.2 µM]	35µM*
Cc1nc2c(c(-c3ccc(O)cc3)n1)CN(Cc1cccc3ccccc13)CC2	?	i	-16%	?	-21%	-13%[86.2 µM]	-1%[86.2 µM]	i
COc1cccc(CC(=O)N2CCN(C(=O)c3nnn4c3COC(c3ccc(C)cc3)C4)CC2)c1 (stereo unspecified)	-7%	i	?	?	24µM*	?	4%	?
O=c1n(-c2ccncc2)nc2n1CCN(Cc1ccc(C(F)(F)F)cc1)C2	?	i	16µM*	13µM*	15µM*	17µM*	4%[86.2 µM]	12µM*
C[C@H]1CCCN1C(=O)c1nnc(COc2cccc(Cl)c2)n1-c1ccccc1	?	i	-3%[70.6 µM]	?	nt	nt	nt	nt
O=C1COc2ccc(-c3ccoc3)nc2CN1Cc1ccccc1	?	i	?	?	?	?	-3%[86.2 µM]	?
